Results on 40 compounds are retold here after PubChem BioAssay.

Where “and” joins values, the source holds several entries; their conditions need not be identical. Identical values can stand only once. Inconclusive results are not listed. Calls of active or inactive are those of the source.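 Rule for the calls, unless noted: active = GFP signal, as percent of the solvent control, above the screen mean plus 3 SD, about 149; inconclusive = no reading because the compound's own fluorescence upset strain identification; inactive = the rest.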

The first assay in a line: TOR pathway RTG branch CIT2 reporter changes – S. cerevisiae, GFP fusion, multiplex flow cytometry, primary screen (AID 1870;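 active = percent response above a set limit, the screen-wide mean plus 3 SD, cut at about 130% in these data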;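 note: barcoded CIT2-GFP strain pooled with four other GFP strains with rapamycin as positive control; median GFP fluorescence per well over plate mean of DMSO wells so 100% = DMSO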). As to conditions: S. cerevisiae CIT2-GFP expression, 3 h, at 10 µM, hits give high values.
Take `CN1C[C@H](CNC(=O)OCc2ccccc2)C[C@@H]2c3cccc4c3c(cn4C)C[C@H]21`: the percent response of DMSO control is 99% (inactive).
Take `C[N+]1(C)C2CCC1CC(OC(=O)C(CO)c1ccccc1)C2` (stereo not given): the percent response of DMSO control is 112% (inactive).
Turning to `CCC1(c2ccccc2)C(=O)N(COC)C(=O)N(COC)C1=O`, the percent response of DMSO control is 103% (inactive).
Consider `CCn1c(O)c(C(=O)CC2NCCc3ccccc32)c(=O)n(CC)c1=S` (stereo not given), for which the percent response of DMSO control is 97.7% (inactive).
With `NC(=O)CN1CCCC1=O`, the percent response of DMSO control is 118% (inactive).
Regarding `Cc1ccsc1C(=O)C1CCCN(Cc2cc3ccccc3o2)C1` (stereo not given), the percent response of DMSO control was 114% (inactive).
Regarding `CN1C2CCC1CC(OC(=O)c1ccc(Cl)cc1)C2` (stereo not given), the percent response of DMSO control was 98.6% (inactive).
As for `Cn1c(O)c(C=NCCc2c[nH]c3ccccc23)c(=O)n(C)c1=O`, the percent response of DMSO control is 97.7% (inactive).
Still for that read-out and setting: with `CC12CN3CC(C)(CN(C1)C3c1cccs1)C2=O` (stereo not given) the figure was 109% (inactive); with `[N-]=[N+]=CC(=O)OC[C@H](N)C(=O)O`, 100% (inactive).
Turning to `COP(=O)(OC)C(O)C(Cl)(Cl)Cl` (stereo not given), the percent response of DMSO control is 102% (inactive).
`CC(C)[N+](C)(CCC(C(N)=O)(c1ccccc1)c1ccccc1)C(C)C`: the percent response of DMSO control was 107% (inactive).
In the case of `C[C@@]1(CO)[C@H](O)CC[C@@]2(C)[C@H]1CC[C@H]1C[C@@H]3C[C@@]12CC[C@]3(O)CO`, the percent response of DMSO control was 102% (inactive).
With `O=C1CCCC2=C1C(c1cccnc1)Nc1ccccc1N2` (stereo not given), the percent response of DMSO control is 121% (inactive).
As to `O=c1[nH]c(=S)n(-c2ccccc2)c(O)c1/C=N/N1CCCCC1c1cccnc1` (stereo not given), the percent response of DMSO control was 90.8% (inactive).
Still for that read-out and setting: with `Clc1ccc(C2NCCc3[nH]cnc32)cc1` (stereo not given) the figure was 101% (inactive); with `Cc1ccc(-n2c(C)cc(/C=C3/C(=O)NC(=O)N(C)C3=O)c2C)cc1`, 107% (inactive); with `C[N+]1(C)CCc2cc3c(cc2[C@H]1[C@@H]1OC(=O)c2c1ccc1c2OCO1)OCO3`, 104% (inactive) and 93.1% (inactive).
For the compound `COc1ccc(NC2=NCC(C)S2)cc1` (stereo not given), the percent response of DMSO control was 109% (inactive).
For the compound `CC12CN3CC(C)(CN(C1)C3c1cccs1)C2O` (stereo not given), the percent response of DMSO control was 109% (inactive).
On to `O=C1NCCN2CCCC12` (stereo not given), for which the percent response of DMSO control is 102% (inactive).
For `NNC(=O)c1ccc(Cl)cc1`, the percent response of DMSO control was 104% (inactive).
Regarding `CN1CCN(C(=O)OC2c3nccnc3C(=O)N2c2ccc(Cl)cn2)CC1` (stereo not given), the percent response of DMSO control was 92.9% (inactive).
Take `O=c1[nH]c2ccccc2n1C1CCN(CCCC(c2ccc(F)cc2)c2ccc(F)cc2)CC1`: the percent response of DMSO control is 103% (inactive).
Consider `O=C1NC(=O)C2(Cc3ccccc3N3CCCC32)C(=O)N1c1ccc(Cl)cc1` (stereo not given), for which the percent response of DMSO control was 101% (inactive).
For the compound `CC1CCC[C@H](O)CCCCCc2cc(O)cc(O)c2C(=O)O1` (stereo not given in full), the percent response of DMSO control was 106% (inactive).
On the same count and under the same terms, with `O=c1cccc2n1C[C@H]1C[C@@H]2CN2CCCC[C@@H]12` the figure was 94.8% (inactive); with `CC(=O)OC1C2CCC1C(N1CCCC1)CC2` (stereo not given), 97.7% (inactive); with `CCOc1ccc(C2C(C#N)=C(N)Oc3c2c(=O)oc2ccccc32)cc1` (stereo not given), 102% (inactive).
In the case of `COc1cc2c3cc1Oc1cc(ccc1O)C[C@@H]1c4c(cc(OC)c(O)c4Oc4ccc(cc4)C[C@H]3N(C)CC2)CCN1C`, the percent response of DMSO control is 107% (inactive).
Same read-out and setting: with `CN1CC[C@@]23CCCC[C@@H]2[C@@H]1Cc1ccc(O)cc13` the figure was 96.6% (inactive).
As to `O=c1c2ccccc2[se]n1-c1ccccc1`, the percent response of DMSO control is 110% (inactive).
As to `CC[N+]1(C)CCCC(OC(=O)C(O)(c2ccccc2)c2ccccc2)C1` (stereo not given), the percent response of DMSO control was 103% (inactive).
As to `C[C@]12CCC(=O)C=C1CCC1C2CC[C@@]2(C)C1CC[C@@]2(O)CC#N` (stereo not given in full), the percent response of DMSO control is 101% (inactive).
`C[C@H]1CC[C@@]2(C)[C@@H](CC[C@@H]3[C@@H]2CC[C@]2(C)[C@@H](O)CC[C@@H]32)C1`: the percent response of DMSO control is 92% (inactive).
Same read-out and setting: with `C[C@H]1OC[C@@H](C[N+](C)(C)C)O1` the figure was 101% (inactive).
As for `CC(C)(C)C(O)C(Oc1ccc(Cl)cc1)n1cncn1` (stereo not given), the percent response of DMSO control is 106% (inactive).
Still for that read-out and setting: next, `C[C@@H]1O[C@@H](O[C@H]2C[C@@H](O)[C@]3(CO)[C@H]4[C@H](O)C[C@]5(C)[C@@H](C6COC(=O)C6)CC[C@]5(O)[C@@H]4CC[C@]3(O)C2)[C@H](O)[C@H](O)[C@H]1O` (stereo not given in full): 105% (inactive).
`CC(=O)c1ccc(-c2ccccc2)cc1`: the percent response of DMSO control is 110% (inactive).
With `CCOC(=O)c1cc2c(cn1)[nH]c1ccccc12`, the percent response of DMSO control is 103% (inactive).

Another assay in a line: TOR pathway LAP4-GFP level changes – S. cerevisiae, multiplex flow cytometry, primary screen (AID 1873). As to conditions: S. cerevisiae LAP4-GFP expression, 3 h, at 10 µM, hits give high values.
As for `CN1C[C@H](CNC(=O)OCc2ccccc2)C[C@@H]2c3cccc4c3c(cn4C)C[C@H]21`, the GFP response vs DMSO was 104% (inactive).
With `C[N+]1(C)C2CCC1CC(OC(=O)C(CO)c1ccccc1)C2` (stereo not given), the GFP response vs DMSO was 88.1% (inactive).
On to `CCC1(c2ccccc2)C(=O)N(COC)C(=O)N(COC)C1=O`, for which the GFP response vs DMSO is 112% (inactive).
On to `CCn1c(O)c(C(=O)CC2NCCc3ccccc32)c(=O)n(CC)c1=S` (stereo not given), for which the GFP response vs DMSO was 132% (inactive).
On to `NC(=O)CN1CCCC1=O`, for which the GFP response vs DMSO is 73.2% (inactive).
On the same count and under the same terms, with `Cc1ccsc1C(=O)C1CCCN(Cc2cc3ccccc3o2)C1` (stereo not given) the figure was 85.5% (inactive).
For `CN1C2CCC1CC(OC(=O)c1ccc(Cl)cc1)C2` (stereo not given), the GFP response vs DMSO was 119% (inactive).
Take `Cn1c(O)c(C=NCCc2c[nH]c3ccccc23)c(=O)n(C)c1=O`: the GFP response vs DMSO was 120% (inactive).
For the compound `CC12CN3CC(C)(CN(C1)C3c1cccs1)C2=O` (stereo not given), the GFP response vs DMSO was 97.3% (inactive).
On to `[N-]=[N+]=CC(=O)OC[C@H](N)C(=O)O`, for which the GFP response vs DMSO was 109% (inactive).
For `COP(=O)(OC)C(O)C(Cl)(Cl)Cl` (stereo not given), the GFP response vs DMSO was 99.9% (inactive).
Consider `CC(C)[N+](C)(CCC(C(N)=O)(c1ccccc1)c1ccccc1)C(C)C`, for which the GFP response vs DMSO was 99.1% (inactive).
As for `C[C@@]1(CO)[C@H](O)CC[C@@]2(C)[C@H]1CC[C@H]1C[C@@H]3C[C@@]12CC[C@]3(O)CO`, the GFP response vs DMSO is 103% (inactive).
As to `O=C1CCCC2=C1C(c1cccnc1)Nc1ccccc1N2` (stereo not given), the GFP response vs DMSO was 89.4% (inactive).
With `O=c1[nH]c(=S)n(-c2ccccc2)c(O)c1/C=N/N1CCCCC1c1cccnc1` (stereo not given), the GFP response vs DMSO is 84.8% (inactive).
Consider `Clc1ccc(C2NCCc3[nH]cnc32)cc1` (stereo not given), for which the GFP response vs DMSO is 92% (inactive).
As for `Cc1ccc(-n2c(C)cc(/C=C3/C(=O)NC(=O)N(C)C3=O)c2C)cc1`, the GFP response vs DMSO is 103% (inactive).
On to `C[N+]1(C)CCc2cc3c(cc2[C@H]1[C@@H]1OC(=O)c2c1ccc1c2OCO1)OCO3`, for which the GFP response vs DMSO is 98% (inactive) and 90.1% (inactive).
On to `COc1ccc(NC2=NCC(C)S2)cc1` (stereo not given), for which the GFP response vs DMSO is 89.3% (inactive).
For `CC12CN3CC(C)(CN(C1)C3c1cccs1)C2O` (stereo not given), the GFP response vs DMSO is 83.5% (inactive).
Consider `O=C1NCCN2CCCC12` (stereo not given), for which the GFP response vs DMSO is 93.7% (inactive).
Take `NNC(=O)c1ccc(Cl)cc1`: the GFP response vs DMSO was 102% (inactive).
As to `CN1CCN(C(=O)OC2c3nccnc3C(=O)N2c2ccc(Cl)cn2)CC1` (stereo not given), the GFP response vs DMSO is 117% (inactive).
`O=c1[nH]c2ccccc2n1C1CCN(CCCC(c2ccc(F)cc2)c2ccc(F)cc2)CC1`: the GFP response vs DMSO was 130% (inactive).
For the compound `O=C1NC(=O)C2(Cc3ccccc3N3CCCC32)C(=O)N1c1ccc(Cl)cc1` (stereo not given), the GFP response vs DMSO is 93.3% (inactive).
Consider `CC1CCC[C@H](O)CCCCCc2cc(O)cc(O)c2C(=O)O1` (stereo not given in full), for which the GFP response vs DMSO was 114% (inactive).
For the compound `O=c1cccc2n1C[C@H]1C[C@@H]2CN2CCCC[C@@H]12`, the GFP response vs DMSO was 118% (inactive).
As for `CC(=O)OC1C2CCC1C(N1CCCC1)CC2` (stereo not given), the GFP response vs DMSO is 104% (inactive).
Regarding `CCOc1ccc(C2C(C#N)=C(N)Oc3c2c(=O)oc2ccccc32)cc1` (stereo not given), the GFP response vs DMSO is 102% (inactive).
Take `COc1cc2c3cc1Oc1cc(ccc1O)C[C@@H]1c4c(cc(OC)c(O)c4Oc4ccc(cc4)C[C@H]3N(C)CC2)CCN1C`: the GFP response vs DMSO is 81.4% (inactive).
On to `CN1CC[C@@]23CCCC[C@@H]2[C@@H]1Cc1ccc(O)cc13`, for which the GFP response vs DMSO was 98.6% (inactive).
Consider `O=c1c2ccccc2[se]n1-c1ccccc1`, for which the GFP response vs DMSO was 94.4% (inactive).
`CC[N+]1(C)CCCC(OC(=O)C(O)(c2ccccc2)c2ccccc2)C1` (stereo not given): the GFP response vs DMSO was 103% (inactive).
As to `C[C@]12CCC(=O)C=C1CCC1C2CC[C@@]2(C)C1CC[C@@]2(O)CC#N` (stereo not given in full), the GFP response vs DMSO is 90.7% (inactive).
On the same count and under the same terms, next, `C[C@H]1CC[C@@]2(C)[C@@H](CC[C@@H]3[C@@H]2CC[C@]2(C)[C@@H](O)CC[C@@H]32)C1`: 137% (inactive); `C[C@H]1OC[C@@H](C[N+](C)(C)C)O1`: 92.6% (inactive); `CC(C)(C)C(O)C(Oc1ccc(Cl)cc1)n1cncn1` (stereo not given): 121% (inactive).
The same measure, in the same setting: next, `C[C@@H]1O[C@@H](O[C@H]2C[C@@H](O)[C@]3(CO)[C@H]4[C@H](O)C[C@]5(C)[C@@H](C6COC(=O)C6)CC[C@]5(O)[C@@H]4CC[C@]3(O)C2)[C@H](O)[C@H](O)[C@H]1O` (stereo not given in full): 112% (inactive); `CC(=O)c1ccc(-c2ccccc2)cc1`: 84.7% (inactive); `CCOC(=O)c1cc2c(cn1)[nH]c1ccccc12`: 105% (inactive).
